# Results from the supplement of paper PMC11732987, “Enantioselective OTUD7B fragment discovery through chemoproteomics screening and high-throughput optimisation” (Communications Chemistry, 2025).
# Unmarked numbers belong to inactive results.
# Key:
# Experiment in all cases: log2 ratio of Biotin-Ahx-Ub-VS probe labelling (fragment/DMSO); higher = less target engagement (more negative = stronger competition), active = hit call of the paper (q ≤ 0.05, log2 ratio ≤ -1)
# Details in all cases: compound concentration: 200 uM; treatment time: 3 h
# UniProt O00507 = biological target: UniProt O00507
# UniProt O00507, sequence (O00507 whole entry, the tested form may be a part): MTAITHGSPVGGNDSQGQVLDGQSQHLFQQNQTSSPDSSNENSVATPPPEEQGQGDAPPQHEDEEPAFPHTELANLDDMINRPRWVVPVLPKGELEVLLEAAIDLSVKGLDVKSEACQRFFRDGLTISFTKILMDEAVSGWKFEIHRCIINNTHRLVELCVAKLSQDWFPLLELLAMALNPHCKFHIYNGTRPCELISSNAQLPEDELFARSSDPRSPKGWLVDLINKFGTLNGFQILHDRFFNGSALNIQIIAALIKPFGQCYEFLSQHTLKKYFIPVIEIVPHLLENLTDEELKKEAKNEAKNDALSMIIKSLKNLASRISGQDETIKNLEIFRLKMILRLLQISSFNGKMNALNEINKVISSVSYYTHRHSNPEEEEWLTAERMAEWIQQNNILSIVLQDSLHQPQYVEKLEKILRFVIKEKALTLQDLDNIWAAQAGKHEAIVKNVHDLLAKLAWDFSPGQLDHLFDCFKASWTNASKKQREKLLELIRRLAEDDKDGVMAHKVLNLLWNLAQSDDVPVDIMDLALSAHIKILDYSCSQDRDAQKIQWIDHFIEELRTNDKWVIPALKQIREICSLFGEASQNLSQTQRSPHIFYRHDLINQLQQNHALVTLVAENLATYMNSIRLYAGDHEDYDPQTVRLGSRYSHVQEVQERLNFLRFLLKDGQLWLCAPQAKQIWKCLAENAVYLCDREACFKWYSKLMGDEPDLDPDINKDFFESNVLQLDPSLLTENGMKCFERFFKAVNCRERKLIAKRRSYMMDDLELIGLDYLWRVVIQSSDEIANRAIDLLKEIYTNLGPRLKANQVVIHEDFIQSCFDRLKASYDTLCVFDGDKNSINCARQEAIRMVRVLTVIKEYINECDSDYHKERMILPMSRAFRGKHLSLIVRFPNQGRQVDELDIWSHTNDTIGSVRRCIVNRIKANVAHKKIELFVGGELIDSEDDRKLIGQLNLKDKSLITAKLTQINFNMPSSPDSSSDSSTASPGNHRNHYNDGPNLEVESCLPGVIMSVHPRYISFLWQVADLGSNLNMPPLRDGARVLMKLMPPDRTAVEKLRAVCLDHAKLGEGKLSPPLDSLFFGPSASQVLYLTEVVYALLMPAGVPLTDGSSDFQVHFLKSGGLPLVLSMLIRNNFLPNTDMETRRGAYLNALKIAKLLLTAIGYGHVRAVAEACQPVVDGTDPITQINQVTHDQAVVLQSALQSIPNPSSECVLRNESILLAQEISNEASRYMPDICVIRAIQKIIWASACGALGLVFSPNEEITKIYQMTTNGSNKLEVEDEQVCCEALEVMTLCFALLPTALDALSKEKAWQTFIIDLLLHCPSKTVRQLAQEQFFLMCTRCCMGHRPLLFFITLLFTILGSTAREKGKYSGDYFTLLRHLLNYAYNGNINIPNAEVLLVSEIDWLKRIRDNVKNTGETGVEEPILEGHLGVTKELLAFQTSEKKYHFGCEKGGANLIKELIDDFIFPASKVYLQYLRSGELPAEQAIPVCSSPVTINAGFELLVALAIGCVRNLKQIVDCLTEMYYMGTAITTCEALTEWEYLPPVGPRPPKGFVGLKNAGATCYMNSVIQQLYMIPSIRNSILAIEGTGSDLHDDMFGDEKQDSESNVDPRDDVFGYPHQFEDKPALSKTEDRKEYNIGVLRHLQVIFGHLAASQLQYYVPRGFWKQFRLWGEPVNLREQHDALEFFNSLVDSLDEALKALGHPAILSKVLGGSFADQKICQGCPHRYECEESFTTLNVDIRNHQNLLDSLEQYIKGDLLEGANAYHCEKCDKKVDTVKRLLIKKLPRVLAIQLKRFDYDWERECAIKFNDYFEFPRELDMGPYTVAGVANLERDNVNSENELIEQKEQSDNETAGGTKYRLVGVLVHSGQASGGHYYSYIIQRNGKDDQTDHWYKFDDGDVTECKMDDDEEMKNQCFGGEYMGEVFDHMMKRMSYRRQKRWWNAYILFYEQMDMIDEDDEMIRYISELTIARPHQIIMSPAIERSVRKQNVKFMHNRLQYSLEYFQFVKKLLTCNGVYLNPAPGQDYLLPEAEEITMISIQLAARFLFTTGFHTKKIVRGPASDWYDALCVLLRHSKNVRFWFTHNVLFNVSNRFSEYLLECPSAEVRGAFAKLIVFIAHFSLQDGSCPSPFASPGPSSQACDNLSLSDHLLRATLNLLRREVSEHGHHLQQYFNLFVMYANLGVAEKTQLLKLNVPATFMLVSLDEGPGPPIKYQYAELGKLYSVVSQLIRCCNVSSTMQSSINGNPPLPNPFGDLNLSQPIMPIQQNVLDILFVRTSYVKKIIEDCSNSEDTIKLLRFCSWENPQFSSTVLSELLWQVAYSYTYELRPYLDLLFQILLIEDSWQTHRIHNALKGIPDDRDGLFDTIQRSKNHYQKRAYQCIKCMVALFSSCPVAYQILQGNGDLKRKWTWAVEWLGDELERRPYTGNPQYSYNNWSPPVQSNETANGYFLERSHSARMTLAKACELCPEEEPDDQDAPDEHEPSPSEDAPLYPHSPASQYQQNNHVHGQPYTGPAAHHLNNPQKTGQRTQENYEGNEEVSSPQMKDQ
# Method in brief: (§1)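 Triplicate samples of HEK293T lysate, 495 µg each, received fragment at 200 µM or vehicle for 3 h, followed by Biotin-Ahx-Ub-VS (0.5 µM final) for 1 h. After NeutrAvidin enrichment of labelled DUBs and LysC/trypsin digestion, peptides were run by diaPASEF LC-MS/MS. The values are average log2 fragment/vehicle ratios from global-median-normalised Spectronaut label-free quantities, tested by unpaired t-test on proteins having ≥2 unique peptides.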
# UniProt P51784 = biological target: UniProt P51784
# UniProt P51784, sequence (P51784 whole entry): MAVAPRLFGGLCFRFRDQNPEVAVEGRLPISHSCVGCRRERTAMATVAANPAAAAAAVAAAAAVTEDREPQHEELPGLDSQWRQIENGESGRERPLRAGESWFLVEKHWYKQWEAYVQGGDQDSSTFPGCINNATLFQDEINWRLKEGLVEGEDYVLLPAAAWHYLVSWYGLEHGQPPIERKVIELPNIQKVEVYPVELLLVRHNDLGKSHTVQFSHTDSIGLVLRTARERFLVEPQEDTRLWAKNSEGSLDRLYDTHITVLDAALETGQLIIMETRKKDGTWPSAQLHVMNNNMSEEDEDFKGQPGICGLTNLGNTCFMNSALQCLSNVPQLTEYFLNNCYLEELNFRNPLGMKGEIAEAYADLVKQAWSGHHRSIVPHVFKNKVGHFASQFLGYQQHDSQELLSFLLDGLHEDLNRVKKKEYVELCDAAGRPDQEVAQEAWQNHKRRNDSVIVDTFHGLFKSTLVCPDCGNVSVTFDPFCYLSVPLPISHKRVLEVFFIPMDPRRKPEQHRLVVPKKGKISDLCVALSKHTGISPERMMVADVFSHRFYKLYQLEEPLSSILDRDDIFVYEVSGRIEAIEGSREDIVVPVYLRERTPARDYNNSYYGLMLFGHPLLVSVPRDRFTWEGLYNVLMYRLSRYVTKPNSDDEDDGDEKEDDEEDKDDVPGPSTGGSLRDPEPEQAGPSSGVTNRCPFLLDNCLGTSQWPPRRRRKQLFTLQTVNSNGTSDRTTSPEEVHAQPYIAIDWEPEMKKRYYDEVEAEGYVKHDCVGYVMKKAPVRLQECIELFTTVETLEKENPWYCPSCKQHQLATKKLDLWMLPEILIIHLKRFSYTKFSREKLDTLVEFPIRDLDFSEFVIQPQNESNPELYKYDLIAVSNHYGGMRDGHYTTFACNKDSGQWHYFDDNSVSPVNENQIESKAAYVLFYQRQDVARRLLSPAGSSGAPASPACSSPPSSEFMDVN
# Method in brief: as §1
# UniProt Q5T2D3 = biological target: T1, UniProt Q5T2D3
# T1 sequence (whole entry): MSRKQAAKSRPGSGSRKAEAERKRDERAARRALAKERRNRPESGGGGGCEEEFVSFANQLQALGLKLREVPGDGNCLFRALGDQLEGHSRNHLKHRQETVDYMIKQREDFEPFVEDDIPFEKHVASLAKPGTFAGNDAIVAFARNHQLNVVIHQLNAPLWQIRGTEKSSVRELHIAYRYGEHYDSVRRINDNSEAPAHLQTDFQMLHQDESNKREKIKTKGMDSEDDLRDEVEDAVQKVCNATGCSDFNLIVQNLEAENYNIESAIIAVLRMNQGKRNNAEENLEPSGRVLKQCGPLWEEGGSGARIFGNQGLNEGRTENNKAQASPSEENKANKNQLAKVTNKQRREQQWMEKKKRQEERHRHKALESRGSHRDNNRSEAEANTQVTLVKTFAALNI
# Method in brief: as §1
# UniProt Q8TE49 = biological target: T2, UniProt Q8TE49
# T2 sequence (whole entry): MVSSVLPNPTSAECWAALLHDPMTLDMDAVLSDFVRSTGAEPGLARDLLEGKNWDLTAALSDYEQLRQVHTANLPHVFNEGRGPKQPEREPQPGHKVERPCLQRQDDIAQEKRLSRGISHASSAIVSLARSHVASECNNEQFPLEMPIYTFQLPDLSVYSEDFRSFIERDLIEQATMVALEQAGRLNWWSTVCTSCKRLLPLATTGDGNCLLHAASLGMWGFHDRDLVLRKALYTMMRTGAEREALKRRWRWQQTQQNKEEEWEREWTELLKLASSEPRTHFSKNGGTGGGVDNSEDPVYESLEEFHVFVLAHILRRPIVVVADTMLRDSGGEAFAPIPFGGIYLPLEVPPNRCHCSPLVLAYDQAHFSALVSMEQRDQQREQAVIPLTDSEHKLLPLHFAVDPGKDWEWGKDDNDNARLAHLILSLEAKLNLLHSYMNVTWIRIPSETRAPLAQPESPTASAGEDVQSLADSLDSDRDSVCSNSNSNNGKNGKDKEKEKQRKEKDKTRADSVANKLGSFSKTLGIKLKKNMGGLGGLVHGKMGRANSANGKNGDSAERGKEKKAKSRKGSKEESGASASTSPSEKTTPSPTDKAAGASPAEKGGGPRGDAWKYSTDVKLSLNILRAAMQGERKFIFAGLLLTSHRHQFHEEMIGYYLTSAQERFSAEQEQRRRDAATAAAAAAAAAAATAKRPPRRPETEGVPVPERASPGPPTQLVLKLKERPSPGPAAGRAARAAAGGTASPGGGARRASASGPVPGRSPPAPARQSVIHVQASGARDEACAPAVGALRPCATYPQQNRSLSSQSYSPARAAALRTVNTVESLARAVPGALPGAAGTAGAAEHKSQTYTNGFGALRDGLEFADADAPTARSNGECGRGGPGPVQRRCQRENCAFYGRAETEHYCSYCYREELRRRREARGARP
# Method in brief: as §1
# UniProt Q9P2H5 = biological target: T3, UniProt Q9P2H5
# T3 sequence (whole entry): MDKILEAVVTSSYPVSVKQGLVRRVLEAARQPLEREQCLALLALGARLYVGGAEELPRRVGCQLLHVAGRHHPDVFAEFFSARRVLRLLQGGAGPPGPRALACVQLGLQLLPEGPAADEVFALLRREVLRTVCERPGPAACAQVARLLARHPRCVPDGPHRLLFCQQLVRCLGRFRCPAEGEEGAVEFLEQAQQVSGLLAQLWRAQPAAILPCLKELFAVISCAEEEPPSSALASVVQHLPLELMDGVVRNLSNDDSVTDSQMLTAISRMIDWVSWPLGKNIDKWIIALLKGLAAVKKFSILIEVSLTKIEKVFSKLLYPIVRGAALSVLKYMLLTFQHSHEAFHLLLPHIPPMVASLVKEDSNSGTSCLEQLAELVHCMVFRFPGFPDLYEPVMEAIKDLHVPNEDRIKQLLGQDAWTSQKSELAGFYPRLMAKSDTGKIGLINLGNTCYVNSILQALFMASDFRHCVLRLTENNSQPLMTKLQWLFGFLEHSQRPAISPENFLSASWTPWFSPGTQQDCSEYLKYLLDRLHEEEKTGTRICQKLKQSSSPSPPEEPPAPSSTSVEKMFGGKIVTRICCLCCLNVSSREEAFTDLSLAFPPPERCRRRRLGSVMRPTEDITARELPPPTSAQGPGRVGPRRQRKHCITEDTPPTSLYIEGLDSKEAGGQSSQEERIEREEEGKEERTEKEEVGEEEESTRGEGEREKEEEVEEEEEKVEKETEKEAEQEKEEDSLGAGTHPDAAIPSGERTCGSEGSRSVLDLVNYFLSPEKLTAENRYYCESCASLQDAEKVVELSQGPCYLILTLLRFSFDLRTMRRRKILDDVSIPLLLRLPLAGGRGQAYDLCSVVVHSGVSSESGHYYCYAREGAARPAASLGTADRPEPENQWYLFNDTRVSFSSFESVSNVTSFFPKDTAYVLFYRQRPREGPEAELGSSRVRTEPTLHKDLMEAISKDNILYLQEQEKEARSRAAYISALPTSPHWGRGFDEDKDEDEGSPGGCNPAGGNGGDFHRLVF
# Method in brief: as §1
# UniProt Q9UGI0 = biological target: T4, UniProt Q9UGI0
# T4 sequence (whole entry): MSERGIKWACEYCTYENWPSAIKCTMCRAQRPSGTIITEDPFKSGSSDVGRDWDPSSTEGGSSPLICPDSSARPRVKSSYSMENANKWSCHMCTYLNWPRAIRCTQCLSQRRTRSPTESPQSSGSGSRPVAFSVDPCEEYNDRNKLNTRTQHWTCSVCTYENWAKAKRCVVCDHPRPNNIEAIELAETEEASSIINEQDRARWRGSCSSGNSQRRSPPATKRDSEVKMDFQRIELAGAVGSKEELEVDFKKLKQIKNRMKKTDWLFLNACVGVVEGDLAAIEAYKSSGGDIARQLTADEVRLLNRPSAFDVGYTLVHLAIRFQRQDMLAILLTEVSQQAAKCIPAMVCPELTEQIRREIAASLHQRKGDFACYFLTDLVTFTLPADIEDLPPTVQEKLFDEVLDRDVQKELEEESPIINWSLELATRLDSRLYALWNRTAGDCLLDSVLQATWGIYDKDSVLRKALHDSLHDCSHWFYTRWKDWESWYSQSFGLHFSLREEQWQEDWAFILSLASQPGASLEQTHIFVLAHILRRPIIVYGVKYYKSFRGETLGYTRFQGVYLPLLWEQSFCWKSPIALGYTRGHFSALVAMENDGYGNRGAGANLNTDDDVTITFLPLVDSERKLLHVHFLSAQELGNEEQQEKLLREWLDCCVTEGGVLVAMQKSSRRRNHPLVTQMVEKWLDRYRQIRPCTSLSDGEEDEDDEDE
# Method in brief: as §1
# YOD1 = biological target: T5, YOD1 (UniProt Q5VVQ6)
# T5 sequence (whole entry): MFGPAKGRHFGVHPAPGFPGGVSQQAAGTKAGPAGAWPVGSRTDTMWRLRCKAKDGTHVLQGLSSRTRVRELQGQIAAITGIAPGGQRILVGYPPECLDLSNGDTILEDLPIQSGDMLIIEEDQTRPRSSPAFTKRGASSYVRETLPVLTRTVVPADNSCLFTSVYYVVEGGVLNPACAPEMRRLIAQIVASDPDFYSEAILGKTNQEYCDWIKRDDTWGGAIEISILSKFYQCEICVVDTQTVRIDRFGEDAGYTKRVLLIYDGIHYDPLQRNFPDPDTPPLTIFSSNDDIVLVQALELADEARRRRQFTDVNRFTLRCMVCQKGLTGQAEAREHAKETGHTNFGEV
# Method in brief: as §1
SMILES,log2 ratio of Biotin-Ahx-Ub-VS probe labelling (UniProt O00507),log2 ratio of Biotin-Ahx-Ub-VS probe labelling (UniProt P51784),log2 ratio of Biotin-Ahx-Ub-VS probe labelling (UniProt Q5T2D3),log2 ratio of Biotin-Ahx-Ub-VS probe labelling (UniProt Q8TE49),log2 ratio of Biotin-Ahx-Ub-VS probe labelling (UniProt Q9P2H5),log2 ratio of Biotin-Ahx-Ub-VS probe labelling (UniProt Q9UGI0),log2 ratio of Biotin-Ahx-Ub-VS probe labelling (YOD1)
O=C(CCl)N1CCC(c2ccn[nH]2)C1 (stereo not drawn),-0.147,-0.136,-0.179,-0.464,-0.282,-0.767,0.0756
O=C(CCl)Nc1nnc(CC(F)(F)F)o1,-0.0948,-6e-05,-0.844,-0.179,-0.149,-0.304,0.0603
Cc1ccc(CC(NC(=O)CCl)c2ccccn2)cc1.Cl (stereo not drawn),-0.0403,0.188,0.254,0.237,-0.00516,-0.0851,0.248
Cc1cc(NC(=O)CCl)n(-c2ccccc2)n1,0.159,-0.0134,0.000838,-0.548,-0.36,-0.672,0.179
Cl.O=C(CCl)N1CCn2ncc(O)c2C1,-0.112,-0.0869,-0.448,-2.17 (active),-0.541,-1.92 (active),-0.272
COc1ccc(-c2csc(NC(=O)CCl)n2)cc1,-0.576,-0.0937,-0.257,-0.479,-0.528,-2.09 (active),-0.00199
O=C(CCl)Nc1cccc2ncccc12,0.145,0.265,-0.164,-0.784,-0.437,-1.64 (active),0.469
O=C(CCl)Nc1cc2c(cc1Cl)OCCO2,0.223,0.121,-0.437,-0.908,-0.253,-0.402,0.302
O=C(CCl)N1CCc2[nH]c3ccccc3c2C1,-1.27 (active),-0.429,-0.115,-0.338,-0.439,-1.68 (active),-0.2
